Inconclusive results are not listed. Entries that show only a call come without a potency. A number with no mark means an inactive call. Activity calls are given as the source filed them. Calls come from the whole dose curve; as a rule, active = well fitted cell-killing curve with a large enough effect in the repeat runs; inconclusive = weak or mixed curves, or effect the other way; inactive = flat fitted curve, though single readings scatter.
assay: cAMP Responsive Elements (CRE) small molecule agonists, cell-based qHTS assay: qHTS cell viability counter screen (AID 2060914); conditions: CRE-bla HEK293T viability, CellTiter-Glo luminescence, 5 h; series mostly up to 92.4 µM;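 note: viability read after 3 h of compound exposure; nearly all actives have a fitted effect of over 50% in size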
How it was run: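 CRE-bla HEK 293T cells, plated 18 h at 37 °C, were exposed to compounds for 3 h at 37 °C/5% CO2. Viability was then measured in the same wells by CellTiter-Glo luminescence after 30 min at room temperature.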

SMILES | activity change, negative = cytotoxicity | Potency
C=CCCCCCCCCCCCCCCCC | -18.5% [at 8.39 µM] | 
Cc1ccc(-c2ncc(Cl)cc2-c2ccc(S(C)(=O)=O)cc2)cn1 |  | inactive
c1ccc(CNCc2ccccc2)cc1 |  | inactive
O=C(NO)C1(NS(=O)(=O)c2ccc(Oc3ccc(F)cc3)cc2)CCOCC1 |  | inactive
COC(=O)c1ccc(I)cc1S(=O)(=O)NC(=O)Nc1nc(C)nc(OC)n1 |  | inactive
OCc1cccc(Oc2ccccc2)c1 |  | inactive
CCO[Si](CC)(OCC)OCC |  | inactive
CC1=CC[C@@]23C[C@@H]1C(C)(C)[C@@H]2CC[C@H]3C |  | inactive
OCCN(CCO)CCN(CCO)CCO |  | inactive
OCCN1CCN(CCCN2c3ccccc3Sc3ccc(Cl)cc32)CC1 |  | inactive
O=C(O)c1ccc2c(c1)nc(C(=O)NC1CCN(C3CC3)CC1)n2Cc1cc(-c2ccc(Cl)s2)on1 | -9.02% [at 18.9 µM] | 
CN(C)C(=O)Oc1cccc([N+](C)(C)C)c1 |  | inactive
CCCOCCOCCOCCO |  | inactive
NC(=O)N(O)[C@@H]1COc2cc(OCc3ccccc3)ccc21 |  | inactive
c1ccc(B(c2ccccc2)c2ccccc2)cc1 |  | inactive
C/C=C1\C(=O)C[C@H]2[C@@H]3CCC4=CC(=O)CC[C@]4(C)[C@H]3CC[C@]12C |  | inactive
CCCCOC(=O)c1ccc(N)cc1 |  | inactive
CCCCC(CC)COCCO (stereo unspecified) |  | inactive
CCCNCC(O)COc1ccccc1C(=O)CCc1ccccc1 (stereo unspecified) |  | inactive
C#CC(O)CCCCC (stereo unspecified) |  | inactive
CN[C@@H]1[C@@H](O)[C@@H](O[C@@H]2[C@H](O)[C@H](O[C@H]3OC(CN)=CC[C@H]3N)[C@@H](N)C[C@H]2N)OCC1(C)O (stereo partly specified) |  | inactive
